Measurements published in the supplement of paper PMC10849652.
The full data set covers some 8,800 targets. This sample favours those with a hit. About 0.5% of all pairs of compound and target were hits.

Assays:
Assay in all cases: log2 fold change, soluble protein after heating vs DMSO (PISA); higher = thermal stabilisation; K562 lysate, 10 uM; active = over 0.2 and 3.5 SD of the protein, either way, in both replicates (recomputed)
[1] = compound: C1=CC=C(C=C1)[C@H](COC2=CC3=C(C=C2)NC(=O)N3)NC(=O)C4=CC=CN(C4=O)CC5=CC(=C(C=C5)F)F
Outline: (§1)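 Pellets of K562 cells were dounce-homogenised in PBS pH 7.4 with 1 mM MgCl2, and the crude extract was held at 1 mg/mL protein for a 30 min treatment with 10 μM compound. Aliquots were heated for 3 min over 48°C-58°C and pooled before NP-40 was added to 0.5% at 4°C. The supernatant from 21,000xg for 90 min was quantified by TMTpro 16plex LC-MS/MS with channel sums equalised. Values are reported from duplicates as log-two fold change in thermal stability relative to solvent controls.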

[2] = compound: CC1=C(SC2=C1C(=N[C@H](C3=NN=C(N32)C)CC(=O)N)C4=CC=C(C=C4)Cl)C
Outline: as §1

[3] = compound: CC1=C2C(=CC=C1)N=C(N(C2=O)C3=CC=CC=C3C)CN4C=NC5=C(N=CN=C54)N
Outline: as §1

[4] = compound: Cc1sc2c(c1C)C(c1ccc(Cl)cc1)=N[C@@H](CC(=O)OC(C)(C)C)c1nnc(C)n1-2
Outline: as §1

[5] = compound: c1ccc([C@@H]2C[C@H]2NC2CCNCC2)cc1
Outline: as §1

Measured: log2 fold change

SLC11A2 isoform 3 (UniProt P49281)
Sequence of UniProt P49281 (P49281 whole entry, looked up): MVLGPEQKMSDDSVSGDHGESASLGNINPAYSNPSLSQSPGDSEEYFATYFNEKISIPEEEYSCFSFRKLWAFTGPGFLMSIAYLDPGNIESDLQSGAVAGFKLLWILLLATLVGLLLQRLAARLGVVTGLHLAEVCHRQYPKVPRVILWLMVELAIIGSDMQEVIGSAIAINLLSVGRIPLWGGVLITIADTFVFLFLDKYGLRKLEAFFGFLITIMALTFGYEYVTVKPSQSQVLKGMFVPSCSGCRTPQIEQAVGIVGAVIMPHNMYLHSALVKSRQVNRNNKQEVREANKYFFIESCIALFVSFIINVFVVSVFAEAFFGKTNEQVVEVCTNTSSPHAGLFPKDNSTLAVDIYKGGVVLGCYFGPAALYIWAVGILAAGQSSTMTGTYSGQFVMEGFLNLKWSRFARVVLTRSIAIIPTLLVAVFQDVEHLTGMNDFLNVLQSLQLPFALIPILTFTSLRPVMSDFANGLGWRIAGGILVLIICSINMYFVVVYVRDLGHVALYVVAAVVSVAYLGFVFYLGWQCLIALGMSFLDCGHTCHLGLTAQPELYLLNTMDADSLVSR
inactive: [1] -0.081 | [2] -0.017 | [3] 0.016 | [4] -0.01 | [5] 0.003

SMG7 (UniProt Q92540)
Sequence of UniProt Q92540 (Q92540 whole entry, looked up): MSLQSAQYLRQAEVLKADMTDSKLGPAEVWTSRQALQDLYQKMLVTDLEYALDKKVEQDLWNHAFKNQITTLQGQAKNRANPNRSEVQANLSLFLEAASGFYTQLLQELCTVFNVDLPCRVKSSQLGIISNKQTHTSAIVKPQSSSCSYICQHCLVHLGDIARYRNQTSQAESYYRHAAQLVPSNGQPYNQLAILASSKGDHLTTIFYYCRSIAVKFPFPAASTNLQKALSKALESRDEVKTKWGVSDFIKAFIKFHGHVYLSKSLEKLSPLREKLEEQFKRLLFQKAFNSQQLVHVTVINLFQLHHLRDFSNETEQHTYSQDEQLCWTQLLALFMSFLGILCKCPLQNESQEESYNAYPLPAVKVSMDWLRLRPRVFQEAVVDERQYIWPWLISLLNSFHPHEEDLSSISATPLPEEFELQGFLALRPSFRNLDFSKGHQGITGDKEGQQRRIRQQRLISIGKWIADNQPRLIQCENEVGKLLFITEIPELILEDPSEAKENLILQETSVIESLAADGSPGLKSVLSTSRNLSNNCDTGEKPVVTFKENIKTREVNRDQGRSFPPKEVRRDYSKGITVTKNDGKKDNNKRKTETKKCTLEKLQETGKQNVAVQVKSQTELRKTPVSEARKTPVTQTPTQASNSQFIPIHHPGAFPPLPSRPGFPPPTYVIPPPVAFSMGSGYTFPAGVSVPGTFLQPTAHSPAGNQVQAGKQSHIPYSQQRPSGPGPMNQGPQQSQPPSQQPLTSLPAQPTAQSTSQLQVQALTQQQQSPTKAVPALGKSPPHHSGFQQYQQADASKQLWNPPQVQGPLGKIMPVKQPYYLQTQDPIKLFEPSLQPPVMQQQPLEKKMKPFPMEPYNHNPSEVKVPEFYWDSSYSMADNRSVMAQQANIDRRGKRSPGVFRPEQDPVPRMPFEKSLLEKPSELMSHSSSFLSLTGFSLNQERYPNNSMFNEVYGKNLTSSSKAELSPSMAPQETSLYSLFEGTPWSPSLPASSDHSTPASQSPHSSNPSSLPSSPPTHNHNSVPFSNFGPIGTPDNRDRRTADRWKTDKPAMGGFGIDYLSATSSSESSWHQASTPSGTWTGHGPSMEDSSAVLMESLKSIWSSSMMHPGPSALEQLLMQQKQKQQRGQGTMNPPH
inactive: [1] 0.008 | [2] 0.019 | [3] 0.147 | [4] -0.014 | [5] 0.029

SLC27A4 (UniProt Q6P1M0)
Sequence of UniProt Q6P1M0 (Q6P1M0 whole entry, looked up): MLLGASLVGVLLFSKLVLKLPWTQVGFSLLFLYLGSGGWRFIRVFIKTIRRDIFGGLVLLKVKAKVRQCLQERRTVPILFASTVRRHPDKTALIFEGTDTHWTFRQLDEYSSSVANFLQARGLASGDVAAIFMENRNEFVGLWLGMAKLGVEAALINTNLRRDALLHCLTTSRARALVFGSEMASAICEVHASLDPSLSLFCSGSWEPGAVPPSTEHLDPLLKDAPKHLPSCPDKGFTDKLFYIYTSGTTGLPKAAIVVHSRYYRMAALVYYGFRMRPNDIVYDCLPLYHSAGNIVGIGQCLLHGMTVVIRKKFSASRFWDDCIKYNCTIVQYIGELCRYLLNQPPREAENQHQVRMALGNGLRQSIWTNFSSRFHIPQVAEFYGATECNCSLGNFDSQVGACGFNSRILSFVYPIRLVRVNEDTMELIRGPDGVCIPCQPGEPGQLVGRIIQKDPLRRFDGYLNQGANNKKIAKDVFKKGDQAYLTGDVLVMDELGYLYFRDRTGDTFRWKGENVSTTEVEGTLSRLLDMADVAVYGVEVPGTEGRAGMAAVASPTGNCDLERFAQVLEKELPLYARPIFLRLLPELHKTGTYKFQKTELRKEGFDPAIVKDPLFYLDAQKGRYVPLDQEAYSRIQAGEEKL
inactive: [1] 0.106 | [2] -0.006 | [3] 0.054 | [4] -0.002 | [5] 0.121

SPC25 (UniProt Q9HBM1)
Sequence of UniProt Q9HBM1 (Q9HBM1 whole entry, looked up): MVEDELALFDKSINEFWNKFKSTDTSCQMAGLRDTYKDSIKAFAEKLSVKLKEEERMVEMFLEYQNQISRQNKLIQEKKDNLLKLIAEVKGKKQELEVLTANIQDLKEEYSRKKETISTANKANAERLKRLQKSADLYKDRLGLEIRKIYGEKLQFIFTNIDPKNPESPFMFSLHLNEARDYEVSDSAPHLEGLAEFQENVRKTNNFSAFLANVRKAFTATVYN
inactive: [1] 0.055 | [2] 0.044 | [3] 0.029 | [4] 0.022 | [5] 0.039

SNW1 (UniProt Q13573)
Sequence of UniProt Q13573 (Q13573 whole entry, looked up): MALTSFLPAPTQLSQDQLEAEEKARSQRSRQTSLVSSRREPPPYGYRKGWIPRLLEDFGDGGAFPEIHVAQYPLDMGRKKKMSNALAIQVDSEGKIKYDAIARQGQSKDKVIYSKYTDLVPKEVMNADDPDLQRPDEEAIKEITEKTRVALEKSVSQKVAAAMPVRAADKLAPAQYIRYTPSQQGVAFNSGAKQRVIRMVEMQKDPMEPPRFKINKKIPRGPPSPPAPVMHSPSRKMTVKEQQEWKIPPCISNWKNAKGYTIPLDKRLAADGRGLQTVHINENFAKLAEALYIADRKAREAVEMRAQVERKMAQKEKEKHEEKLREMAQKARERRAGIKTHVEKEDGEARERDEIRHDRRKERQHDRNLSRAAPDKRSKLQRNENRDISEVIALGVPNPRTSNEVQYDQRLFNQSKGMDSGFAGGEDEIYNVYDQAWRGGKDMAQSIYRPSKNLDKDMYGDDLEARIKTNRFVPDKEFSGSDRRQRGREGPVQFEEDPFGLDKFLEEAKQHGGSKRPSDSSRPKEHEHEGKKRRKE
inactive: [1] 0.018 | [2] -0.002 | [3] -0.009 | [4] 0.022 | [5] 0.048

SMC3 (UniProt Q9UQE7)
Sequence of UniProt Q9UQE7 (Q9UQE7 whole entry, looked up): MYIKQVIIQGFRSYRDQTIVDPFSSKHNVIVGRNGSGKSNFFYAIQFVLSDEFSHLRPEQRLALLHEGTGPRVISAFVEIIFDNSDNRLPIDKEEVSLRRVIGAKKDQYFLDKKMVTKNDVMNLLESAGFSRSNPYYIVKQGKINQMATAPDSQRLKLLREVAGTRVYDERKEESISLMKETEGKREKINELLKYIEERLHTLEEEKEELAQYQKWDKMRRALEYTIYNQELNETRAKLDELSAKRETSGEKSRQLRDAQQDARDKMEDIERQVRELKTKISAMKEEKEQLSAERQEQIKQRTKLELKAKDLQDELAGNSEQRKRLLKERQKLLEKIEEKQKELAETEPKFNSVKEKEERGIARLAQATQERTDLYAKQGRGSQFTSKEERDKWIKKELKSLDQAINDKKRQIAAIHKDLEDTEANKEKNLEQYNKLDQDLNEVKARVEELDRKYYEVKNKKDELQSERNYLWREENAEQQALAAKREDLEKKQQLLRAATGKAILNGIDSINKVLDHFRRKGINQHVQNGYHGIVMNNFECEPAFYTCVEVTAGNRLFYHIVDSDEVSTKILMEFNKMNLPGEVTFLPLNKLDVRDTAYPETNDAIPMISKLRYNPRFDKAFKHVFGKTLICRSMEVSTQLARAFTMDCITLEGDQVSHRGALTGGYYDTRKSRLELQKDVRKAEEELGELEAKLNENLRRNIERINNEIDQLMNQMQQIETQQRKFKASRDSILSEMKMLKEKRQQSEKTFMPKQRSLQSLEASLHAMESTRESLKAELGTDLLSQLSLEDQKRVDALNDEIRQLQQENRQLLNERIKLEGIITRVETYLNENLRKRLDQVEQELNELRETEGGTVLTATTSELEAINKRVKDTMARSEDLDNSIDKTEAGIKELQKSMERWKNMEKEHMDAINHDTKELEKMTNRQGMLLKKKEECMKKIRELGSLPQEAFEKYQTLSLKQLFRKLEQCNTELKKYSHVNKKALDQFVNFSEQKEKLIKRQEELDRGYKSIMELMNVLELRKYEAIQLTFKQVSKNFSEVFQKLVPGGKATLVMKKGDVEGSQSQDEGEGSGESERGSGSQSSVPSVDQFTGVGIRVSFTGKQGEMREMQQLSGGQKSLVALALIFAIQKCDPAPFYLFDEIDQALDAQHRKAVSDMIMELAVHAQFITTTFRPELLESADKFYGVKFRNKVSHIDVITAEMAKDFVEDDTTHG
inactive: [1] -0.002 | [2] 0.011 | [3] -0.011 | [4] 0.037 | [5] 0.022

SPR (UniProt P35270)
Sequence of UniProt P35270 (P35270 whole entry, looked up): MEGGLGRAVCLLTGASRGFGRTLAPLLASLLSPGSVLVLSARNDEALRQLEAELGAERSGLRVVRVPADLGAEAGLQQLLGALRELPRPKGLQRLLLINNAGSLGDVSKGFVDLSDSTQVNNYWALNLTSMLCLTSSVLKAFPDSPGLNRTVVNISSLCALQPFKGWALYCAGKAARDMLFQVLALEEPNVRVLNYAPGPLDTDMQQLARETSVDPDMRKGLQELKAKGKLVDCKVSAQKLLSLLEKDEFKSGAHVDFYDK
inactive: [1] 0.113 | [2] -0.031 | [3] -0.027 | [4] -0.034 | [5] -0.067

STK25 (UniProt O00506)
Sequence of UniProt O00506 (O00506 whole entry, looked up): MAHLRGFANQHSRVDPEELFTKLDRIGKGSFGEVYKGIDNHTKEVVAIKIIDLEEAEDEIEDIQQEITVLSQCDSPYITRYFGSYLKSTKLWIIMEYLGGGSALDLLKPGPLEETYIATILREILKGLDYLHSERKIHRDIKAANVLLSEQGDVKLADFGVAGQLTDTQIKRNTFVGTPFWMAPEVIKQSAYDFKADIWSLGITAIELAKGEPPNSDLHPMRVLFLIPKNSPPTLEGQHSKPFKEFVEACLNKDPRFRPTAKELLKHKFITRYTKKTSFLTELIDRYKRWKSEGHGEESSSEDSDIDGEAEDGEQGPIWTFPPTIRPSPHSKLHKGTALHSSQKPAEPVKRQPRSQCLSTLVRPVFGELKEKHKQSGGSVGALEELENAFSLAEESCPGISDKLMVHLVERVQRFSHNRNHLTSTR
inactive: [1] -0.05 | [2] 0.035 | [3] -0.062 | [4] 0.053 | [5] -0.048

SLC25A44 (UniProt Q96H78)
inactive: [1] 0.042 | [2] -0.044 | [3] -0.014 | [4] -0.004 | [5] -0.17
